From article PMC11006913
Numbering of substitutions follows the chain as printed.

Columns and labels:
Test in all cases: PBM; 200 nM protein, PBS
Details in all cases: dsDNA, one strand shown
[1] = target: T1, SIX6 (Homo sapiens, UniProt O95475 114-200, L167I)
T1 sequence: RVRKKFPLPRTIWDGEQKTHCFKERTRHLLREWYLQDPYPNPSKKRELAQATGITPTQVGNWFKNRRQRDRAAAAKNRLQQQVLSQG

[2] = target: T2, SIX6 (Homo sapiens, UniProt O95475 114-200, L143V)
T2 sequence: T1 sequence with L30V, I54L

[3] = target: T3, SIX6 (Homo sapiens, UniProt O95475 114-200, H141N)
T3 sequence: T1 sequence with H28N, I54L

[4] = target: T4, SIX6 (Homo sapiens, UniProt O95475 114-200, T165P)
T4 sequence: T1 sequence with T52P, I54L

[5] = target: T5, SIX6 (Homo sapiens, UniProt O95475 114-200, L167M)
T5 sequence: T1 sequence with I54M

[6] = target: T6, SIX6 (Homo sapiens, UniProt O95475 114-200, L143M)
T6 sequence: T1 sequence with L30M, I54L

[7] = target: T7, SIX6 (Homo sapiens, UniProt O95475 114-200, L143I)
T7 sequence: T1 sequence with L30I, I54L

[8] = target: T8, SIX6 (Homo sapiens, UniProt O95475 114-200, T165G)
T8 sequence: T1 sequence with T52G, I54L

[9] = target: T9, SIX6 (Homo sapiens, UniProt O95475 114-200, T139Q)
T9 sequence: T1 sequence with T26Q, I54L

[10] = target: T10, SIX6 (Homo sapiens, UniProt O95475 114-200, T165A)
T10 sequence: T1 sequence with T52A, I54L

[11] = target: T11, SIX6 (Homo sapiens, UniProt O95475 114-200, L167V)
T11 sequence: T1 sequence with I54V

[12] = target: T12, SIX6 (Homo sapiens, UniProt O95475 114-200)
T12 sequence: T1 sequence with I54L

[13] = target: T13, SIX6 (Homo sapiens, UniProt O95475 114-200, T165I)
T13 sequence: T1 sequence with T52I, I54L

Sequence | binding signal [1] | binding signal [2] | binding signal [3] | binding signal [4] | binding signal [5] | binding signal [6] | binding signal [7] | binding signal [8] | binding signal [9] | binding signal [10] | binding signal [11] | binding signal [12] | binding signal [13]
CGATACCC | 11.2 upbm affinity estimate (log intensity, higher = more binding, comparable within an allelic series) | 10.2 upbm affinity estimate (log intensity, higher = more binding, comparable within an allelic series) | 11.3 upbm affinity estimate (log intensity, higher = more binding, comparable within an allelic series) | 9.23 upbm affinity estimate (log intensity, higher = more binding, comparable within an allelic series) | 10.4 upbm affinity estimate (log intensity, higher = more binding, comparable within an allelic series) | 11 upbm affinity estimate (log intensity, higher = more binding, comparable within an allelic series) | 10.4 upbm affinity estimate (log intensity, higher = more binding, comparable within an allelic series) | 11.3 upbm affinity estimate (log intensity, higher = more binding, comparable within an allelic series) | 11.4 upbm affinity estimate (log intensity, higher = more binding, comparable within an allelic series) | 11.2 upbm affinity estimate (log intensity, higher = more binding, comparable within an allelic series) | 10.9 upbm affinity estimate (log intensity, higher = more binding, comparable within an allelic series) | 11.1 upbm affinity estimate (log intensity, higher = more binding, comparable within an allelic series) | 11 upbm affinity estimate (log intensity, higher = more binding, comparable within an allelic series)
CATGATAC | 11.2 upbm affinity estimate (log intensity, higher = more binding, comparable within an allelic series) | 10.3 upbm affinity estimate (log intensity, higher = more binding, comparable within an allelic series) | 11.2 upbm affinity estimate (log intensity, higher = more binding, comparable within an allelic series) | 9.82 upbm affinity estimate (log intensity, higher = more binding, comparable within an allelic series) | 10.7 upbm affinity estimate (log intensity, higher = more binding, comparable within an allelic series) | 10.9 upbm affinity estimate (log intensity, higher = more binding, comparable within an allelic series) | 10.4 upbm affinity estimate (log intensity, higher = more binding, comparable within an allelic series) | 11.3 upbm affinity estimate (log intensity, higher = more binding, comparable within an allelic series) | 11.2 upbm affinity estimate (log intensity, higher = more binding, comparable within an allelic series) | 11.1 upbm affinity estimate (log intensity, higher = more binding, comparable within an allelic series) | 11 upbm affinity estimate (log intensity, higher = more binding, comparable within an allelic series) | 11 upbm affinity estimate (log intensity, higher = more binding, comparable within an allelic series) | 10.9 upbm affinity estimate (log intensity, higher = more binding, comparable within an allelic series)
CGGCCTTC | 8.62 upbm affinity estimate (log intensity, higher = more binding, comparable within an allelic series) | 8.87 upbm affinity estimate (log intensity, higher = more binding, comparable within an allelic series) | 8.82 upbm affinity estimate (log intensity, higher = more binding, comparable within an allelic series) | 9 upbm affinity estimate (log intensity, higher = more binding, comparable within an allelic series) | 8.83 upbm affinity estimate (log intensity, higher = more binding, comparable within an allelic series) | 8.77 upbm affinity estimate (log intensity, higher = more binding, comparable within an allelic series) | 8.94 upbm affinity estimate (log intensity, higher = more binding, comparable within an allelic series) | 8.84 upbm affinity estimate (log intensity, higher = more binding, comparable within an allelic series) | 8.59 upbm affinity estimate (log intensity, higher = more binding, comparable within an allelic series) | 8.81 upbm affinity estimate (log intensity, higher = more binding, comparable within an allelic series) | 8.94 upbm affinity estimate (log intensity, higher = more binding, comparable within an allelic series) | 8.77 upbm affinity estimate (log intensity, higher = more binding, comparable within an allelic series) | 8.7 upbm affinity estimate (log intensity, higher = more binding, comparable within an allelic series)
GATCGATA | 11 upbm affinity estimate (log intensity, higher = more binding, comparable within an allelic series) | 10.3 upbm affinity estimate (log intensity, higher = more binding, comparable within an allelic series) | 11 upbm affinity estimate (log intensity, higher = more binding, comparable within an allelic series) | 9.87 upbm affinity estimate (log intensity, higher = more binding, comparable within an allelic series) | 10.5 upbm affinity estimate (log intensity, higher = more binding, comparable within an allelic series) | 10.8 upbm affinity estimate (log intensity, higher = more binding, comparable within an allelic series) | 10.4 upbm affinity estimate (log intensity, higher = more binding, comparable within an allelic series) | 11 upbm affinity estimate (log intensity, higher = more binding, comparable within an allelic series) | 11.2 upbm affinity estimate (log intensity, higher = more binding, comparable within an allelic series) | 10.9 upbm affinity estimate (log intensity, higher = more binding, comparable within an allelic series) | 10.8 upbm affinity estimate (log intensity, higher = more binding, comparable within an allelic series) | 10.9 upbm affinity estimate (log intensity, higher = more binding, comparable within an allelic series) | 10.8 upbm affinity estimate (log intensity, higher = more binding, comparable within an allelic series)
CCAGTGCG | 8.98 upbm affinity estimate (log intensity, higher = more binding, comparable within an allelic series) | 8.96 upbm affinity estimate (log intensity, higher = more binding, comparable within an allelic series) | 9 upbm affinity estimate (log intensity, higher = more binding, comparable within an allelic series) | 9.02 upbm affinity estimate (log intensity, higher = more binding, comparable within an allelic series) | 8.94 upbm affinity estimate (log intensity, higher = more binding, comparable within an allelic series) | 8.99 upbm affinity estimate (log intensity, higher = more binding, comparable within an allelic series) | 9.05 upbm affinity estimate (log intensity, higher = more binding, comparable within an allelic series) | 9.12 upbm affinity estimate (log intensity, higher = more binding, comparable within an allelic series) | 9.15 upbm affinity estimate (log intensity, higher = more binding, comparable within an allelic series) | 9.01 upbm affinity estimate (log intensity, higher = more binding, comparable within an allelic series) | 9.07 upbm affinity estimate (log intensity, higher = more binding, comparable within an allelic series) | 9.01 upbm affinity estimate (log intensity, higher = more binding, comparable within an allelic series) | 8.95 upbm affinity estimate (log intensity, higher = more binding, comparable within an allelic series)
ACTGCCGG | 9.01 upbm affinity estimate (log intensity, higher = more binding, comparable within an allelic series) | 9.11 upbm affinity estimate (log intensity, higher = more binding, comparable within an allelic series) | 9.15 upbm affinity estimate (log intensity, higher = more binding, comparable within an allelic series) | 9.02 upbm affinity estimate (log intensity, higher = more binding, comparable within an allelic series) | 9.04 upbm affinity estimate (log intensity, higher = more binding, comparable within an allelic series) | 9.15 upbm affinity estimate (log intensity, higher = more binding, comparable within an allelic series) | 9.19 upbm affinity estimate (log intensity, higher = more binding, comparable within an allelic series) | 9.17 upbm affinity estimate (log intensity, higher = more binding, comparable within an allelic series) | 9.29 upbm affinity estimate (log intensity, higher = more binding, comparable within an allelic series) | 9.08 upbm affinity estimate (log intensity, higher = more binding, comparable within an allelic series) | 9.11 upbm affinity estimate (log intensity, higher = more binding, comparable within an allelic series) | 9.23 upbm affinity estimate (log intensity, higher = more binding, comparable within an allelic series) | 9.16 upbm affinity estimate (log intensity, higher = more binding, comparable within an allelic series)
